Rows were chosen to be rich in hits. Some 3.2% of all compounds tested hit in one or more screens of this group.
EWS-Fli inh – EWS/Fli-driven NR0B1 reporter inhibitors, primary screen, A673 cells, NR0B1 luciferase, luminescence, MLPCN library; viability-normalised; inhibition, % at 12.6 µM; 350,000 compounds, 0.67% hits;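 active = mean inhibition of at least 50% after viability correction, with every replicate also passing that limit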;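 also: firefly luciferase signal divided by Alamar Blue viability fluorescence both relative to DMSO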
TWEAK-Fn14 inh – inhibitors of TWEAK-Fn14 signaling, primary screen, luciferase reporter cells, uHTS | TWEAK-stimulated Fn14 reporter cells, luciferase luminescence, 8 h | inhibition, % at 10 µM | 360,000 compounds, 2% hits; in the data active = inhibition above about 50%
LMP1 NFkB inh – EBV LMP1-driven NF-kappaB luciferase reporter inhibitors, primary screen, cell-based, luminescence, single point | AID 504558, 2011 | 350,000 compounds, 0.69% hits | inhibition, % at 12.5 µM | LMP1-induced NF-kappaB luciferase reporter cells; in the data active = inhibition above about 41%;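 also: 0% = neutral control wells and 100% = reference inhibitor control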
LGR2 antag – inhibitors of bursicon-induced LGR2 CRE-luciferase signal, primary screen, cell-based, HEK293, CRE-luciferase reporter, bursicon stimulation. Drosophila bursicon receptor LGR2 (rickets). 380,000 compounds, 0.35% hits. bursicon-stimulated, 4 h. inhibition, % at 9.99 µM;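 active = drop in luminescence signal, shown as inhibition above about 50% in the replicate tests, limit read from the data, passing the limit was not always enough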;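 also: agonist challenge used bursicon conditioned medium at about half maximal strength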
TROY NFkB inh – inhibitors of TROY-driven NF-kB signaling, primary screen, Q293 LMP1-TROYcd cells, NF-kB luciferase, uHTS. Q293 LMP1-TROYcd NF-kB luciferase reporter, 4 h. inhibition, % at 10 µM. 360,000 compounds, 0.98% hits;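 active = compounds whose plate-normalised and pattern-corrected inhibition of the luciferase reporter signal at the single screening dose is 50% or more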
PAX8 reporter – inhibitors of PAX8-driven TPO luciferase reporter, primary screen, RMG-I cells, single concentration; 360,000 compounds, 1.2% hits; SteadyGlo, 24 h; inhibition, % at 12.6 µM; AID 652154, 2013;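 active = mean replicate inhibition at least 60% with every replicate also reaching 60%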;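 also: luciferase light reporting Pax8 driven TPO promoter activity; plate controls were median of neutral control wells for no effect and mitoxantrone controls for full effect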
* marks the source's active call; other numbers are inactive results; x = no result given.

SMILES	EWS-Fli inh	TWEAK-Fn14 inh	LMP1 NFkB inh	LGR2 antag	TROY NFkB inh	PAX8 reporter
NCCN1C(=O)S/C(=C\c2ccc3c(c2)OCO3)C1=O	-1	66*	5	31	57*	-3
CCOC(=O)c1c2c(n(C)c1C)C(=O)C(=O)c1ccc(Br)cc1-2	x	87*	77*	x	45	x
COc1ccccc1N1C(C)=CC(=C(C#N)c2nc3ccccc3s2)C=C1C	42	83*	28	x	72*	x
COc1ccc2c3c([nH]c2c1)[C@H](CO)N(C(=O)Nc1ccccc1F)CC31CN(C(=O)c2ccccc2F)C1	9	x	x	-1	x	x
O=C(NCCCN1CCCCCC1)c1ccc2c(c1)NC(=O)C(N1CCOCC1)S2 (stereo not given)	x	82*	-7	x	x	x
O=C(C[C@H]1C=C[C@@H](NC(=O)c2cccnc2)[C@@H](CO)O1)NCc1ccncn1	x	x	x	1	x	x
COC(=O)C1=C(C(=O)OC)[C@@H]2N(Cc3ccccc3)c3ccccc3[C@@]23C[C@@H](C(=O)OC)N(C(=O)COCc2ccccc2)C3=N1	x	51*	2	x	24	x
O=C(NS(=O)(=O)c1ccc(Cl)cc1)c1ccccc1	10	9	2	-6	6	15
COc1ccc2oc(C(=O)N3CCN(C(c4ccccc4)c4ccccc4)CC3)c(C)c2c1	12	9	8	11	13	11
CCOC(=O)N1CCN(C(=O)c2ccc3nc(C)sc3c2)CC1	x	9	0	x	-11	x
C[C@@H]1CCCCO[C@H](CN(C)C(=O)C2CCCCC2)[C@H](C)CN([C@@H](C)CO)C(=O)c2cc(NC(=O)c3ccncc3)ccc2O1	1	x	x	-43	x	19
COc1ccc(CCNC(=O)c2cc3c(=O)n4ccccc4nc3n(Cc3ccco3)c2=N)cc1OC	x	96*	3	-19	62*	-6
CC1CCCN(S(=O)(=O)c2cc3c4c(c2)C(C)C(=O)N4CCC3)C1 (stereo not given)	7	-8	69*	9	-12	-14
CCCN1[C@@H]2c3cccc(=O)n3C[C@H]1[C@H](CO)[C@H]2C(=O)Nc1ccccc1	3	x	x	7	x	-9
COc1cc(OC)cc(-c2cc3ccccc3c(=O)o2)c1	-56	-30	-31	-60	-54	-90
CN1C(=O)c2cc(NC(=O)C3CCCCC3)ccc2OC[C@H]2O[C@@H](CC(=O)NCCc3ccncc3)CC[C@H]21	-3	x	x	-12	x	10
COc1cccc(CNC(=O)COC(=O)c2nc(Cl)c(Cl)c(Cl)c2Cl)c1	27	94*	-7	7	39	7
NC(=O)c1ccsc1NC(=O)CN1CCN(S(=O)(=O)c2ccccc2C(F)(F)F)CC1	12	29	1	13	50*	17
C[C@@H]1CN([C@@H](C)CO)C(=O)c2cc(NC(=O)Nc3ccc(C(F)(F)F)cc3)ccc2O[C@@H]1CN(C)C(=O)Nc1ccc(C(F)(F)F)cc1	5	x	x	15	x	56
O=c1oc(-c2ccccc2)cc(Cl)c1Cl	59*	31	8	-6	31	4
O=S(=O)(c1ccc(Cl)c(NC(=S)N/N=C/c2ccc(O)cc2)c1)N1CCOCC1	x	58*	3	1	19	x
O=C(c1cccnc1)N1CC[C@H]2[C@H](CO)Nc3ccc(-c4ccccc4)cc3[C@H]21	-1	x	x	27	x	9
CCc1ccc(N=c2c([N+](=O)[O-])nn(-c3ccc4c(c3)OCCO4)n2O)cc1	2	26	13	-3	26	2
O=S1(=O)c2ccc(Br)cc2N2CCC[C@@H]2CN1Cc1ccccc1	52*	15	12	-2	24	21
COc1ccc2c3c(n(C)c2c1)[C@H](CO)N(S(C)(=O)=O)CC31CN(C(=O)C2CCCC2)C1	-4	x	x	22	x	4
SMILES	EWS-Fli inh	TWEAK-Fn14 inh	LMP1 NFkB inh	LGR2 antag	TROY NFkB inh	PAX8 reporter
CCCOc1ccc(C(=O)Nc2cccnc2)cc1	-32	2	-19	-21	-44	-31
O=C(C[C@@H]1C[C@H]2c3cc(NC(=O)Nc4ccccc4F)ccc3O[C@H]2[C@H](CO)O1)NCc1ccc(Oc2ccccc2)cc1	-3	x	x	48	x	75*
O=C(c1cc(-c2ccc3c(c2)OCO3)on1)N1CCN(c2ccccc2)CC1	x	22	-29	-70	65*	x
O=C(C[C@@H]1C[C@@H]2c3cc(NC(=O)C4CCC4)ccc3O[C@@H]2[C@@H](CO)O1)NCCc1ccccc1	3	x	x	-4	x	1
CCCC(=O)Nc1ccc2c(c1)C(=O)N(C)C[C@H](OC)[C@H](C)CN(Cc1ccc(-c3ccccn3)cc1)[C@H](C)CO2	2	x	x	11	x	-40
O=C(C[C@@H]1C[C@@H]2c3cc(NC(=O)NC4CCCCC4)ccc3O[C@@H]2[C@H](CO)O1)NC1CCCCC1	1	x	x	14	x	-3
COc1ccc(C(C)(C)C)cc1NC(=O)CCNC(=O)c1ccco1	10	91*	10	0	4	30
Cc1nc(-c2ccccc2)sc1C(=O)O	-11	2	-17	x	-27	1
Cc1nnc(NC(=O)c2c(F)cccc2F)s1	1	19	53*	0	1	-22
CCOC(=O)[C@]12CCCC=C1N(Cc1cccc3ccccc13)C(=O)[C@H](CC(=O)N1CCN(C(=O)c3ccco3)CC1)C2	2	11	x	11	-1	85*
C[C@H](O)C#Cc1cnc2c(c1)C(=O)N([C@H](C)CO)C[C@H](C)[C@@H](CN(C)Cc1ccc(-c3ccccc3)cc1)O2	16	x	x	1	x	50
CCN(CC)CCOC(=O)/C=C/c1ccccc1	1	-4	1	-3	-8	-7
C[C@H](CO)N1C[C@H](C)[C@H](CN(C)S(=O)(=O)c2ccccc2)OCCCC[C@H](C)Oc2ccc(NC(=O)C3CCCCC3)cc2C1=O	9	x	x	23	x	-1
Cc1ccc(NC(=O)CNc2ccc(Cl)c(Cl)c2)cc1S(=O)(=O)N(C)C	-2	91*	20	-2	30	6
COc1cccc(Nc2ncnc3ccc(Br)cc23)c1	-3	63*	27	13	35	-8
c1ccc(-c2csc3ncnc(NCC4COc5ccccc5O4)c23)cc1 (stereo not given)	37	91*	35	16	59*	52
Cc1noc(NS(=O)(=O)c2ccc(N/C=C/C(=O)c3ccc(F)cc3)cc2)c1C	-37	57*	10	7	10	-85
C/C(=N\NC(=O)C1COc2ccccc2O1)c1cc2ccccc2o1 (stereo not given)	-8	5	40*	-3	-21	-1
COc1cccc(S(=O)(=O)N2C[C@H](O)COC[C@@H]3O[C@@H](CC(=O)N4CCCCC4)CC[C@H]32)c1	7	x	x	-13	x	8
Cc1c(Cl)cccc1N1C(=O)CC(Sc2ccccc2N)C1=O (stereo not given)	2	-17	-6	-12	10	-16
